PINK1 modulator = changes PINK1 expression | PINK1 immunofluorescence, high-content cytometry, 24 h | Potency, µM (titrated, usually from 76.6 µM), inactives show at the highest dose activation (PINK1 increase), hits mostly activators | hit rate 0.2% among 410,000 | AID 624263; active = well fitted activation curve with a large enough effect; inconclusive = small, poorly fitted or top-dose-only effect; cell line not stated here; note: % of control where 0% means no effect; nearly all actives have a fitted effect of over 65% in size
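A stable cell line was treated with compounds at 5 concentrations for 24 hours, with CCCP as control. PINK1 levels and mitochondrial localization were measured by immunofluorescence with mitochondrial, cell and nuclear markers after fixation, read by laser-scanning cytometry.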
Vif-A3F inh = blocks the Vif interaction with APOBEC3F | hit rate 0.2% among 390,000 | Potency, µM (series often up to 46.1 µM), for the others: at the highest dose activity, negative = active | HeLa A3F-eYFP + Vif (tagged APOBEC3F with the HIV-1 protein that degrades it), YFP fluorescence increase; note: % of control where 0% means no effect; nearly all actives have a fitted effect of over 65% in size
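HeLa cells stably expressing Vif plus C-terminally eYFP-tagged A3F were seeded, incubated overnight at 37 deg C, dosed with compound, incubated overnight again at 37 deg C. Yellow fluorescence (Ex 488/Em 500-530) reported blocked Vif-mediated A3F-eYFP degradation.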
GLS inhibitor = inhibitors of human glutaminase (GLS); O94925; GLS enzymatic activity, qHTS titration; Potency, µM (doses to about 45.5 µM), inactives show at the top dose activity change, negative = inhibition, hits mostly inhibitors; hit rate 0.21% among 410,000; note: % is set by controls: 0 for no effect and ±100 for the full control effect
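Compounds were pin-transferred onto hKGA, after which L-glutamine (1 mM solution) and a detection mix of glutamate oxidase, HRP and Amplex Red were added. Initial and 30 min RT fluorescence reads were collected.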
Vif-APOBEC3G blk = Vif-A3G binding inhibition; Q9HC16; hit rate 0.076% among 410,000; HeLa A3G-eYFP + Vif (tagged APOBEC3G with the HIV-1 protein that degrades it), YFP fluorescence, overnight; Potency, µM (top dose mostly 46.1 µM), for the others: top-dose activity, negative = active, actives largely listed as inhibitors; note: % is set by controls: 0 for no effect and ±100 for the full control effect; nearly all actives have a fitted effect of over 60% in size
Target sequence (Q9HC16 whole entry, looked up): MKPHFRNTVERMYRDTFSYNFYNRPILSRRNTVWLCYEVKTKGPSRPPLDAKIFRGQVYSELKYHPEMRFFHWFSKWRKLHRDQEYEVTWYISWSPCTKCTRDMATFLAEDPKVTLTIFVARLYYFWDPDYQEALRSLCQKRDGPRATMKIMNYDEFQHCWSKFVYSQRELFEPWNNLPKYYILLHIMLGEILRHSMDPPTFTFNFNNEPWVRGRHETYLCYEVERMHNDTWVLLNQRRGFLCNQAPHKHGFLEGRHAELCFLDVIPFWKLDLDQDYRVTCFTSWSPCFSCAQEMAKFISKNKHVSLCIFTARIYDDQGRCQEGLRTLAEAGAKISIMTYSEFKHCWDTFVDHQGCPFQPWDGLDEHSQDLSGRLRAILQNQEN
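HeLa cells stably expressing Vif and C-terminally eYFP-tagged A3G, seeded overnight at 37 deg C, then exposed to compound by pintool overnight at 37 deg C. Rise in yellow fluorescence (Ex 488/Em 500-530, Acumen) marks blocked Vif-driven A3G degradation.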
Epigenetic derep = regulators of epigenetic silencing causing reporter derepression in mouse cells; murine LDR cells, GFP reporter derepression, 30 h; hit rate 0.2% among 280,000; Potency, µM (top dose mostly 53.9 µM), for inactives: top-dose GFP activation, hits mostly activators; AID 1865; note: % of control where 0% means no effect; nearly all actives have a fitted effect of over 60% in size
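In this reporter-derepression format, murine cells bearing a silenced integrated CMV-GFP locus incubate with test compound (30 h, 37 C), then are washed and imaged; fluorescent objects of 20–120 um count as induced cells.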
An asterisk follows results filed as active; ? = inconclusive; nt = not tested or not shown; [ ] = another dose, or the depositor's remark. Hits are enriched below; roughly 0.7% of the tested compounds scored in any of these assays. Unless noted, calls come from the whole dose curve; as a rule, active = well fitted curve in the direction sought with a large enough effect; inconclusive = small, poorly fitted or top-dose-only effect, or another doubt; inactive = no such curve, though single readings can be large; an effect the other way counts as inactive or inconclusive. Potency is the fitted concentration of half-maximal effect.

SMILES	PINK1 modulator	Vif-A3F inh	GLS inhibitor	Vif-APOBEC3G blk	Epigenetic derep
COc1cc(C2(c3ccc(O)c(OC)c3)C(=O)Nc3c(C)cc(Br)cc32)ccc1O	10%	2%	2.5µM*	-1%	nt
O=C(O)C1Nc2ccc(Br)cc2C2C=CCC12 (stereo not drawn)	-1%	5%	7.9µM*	3%	nt
COc1cc(C(=O)N/N=C/c2ccc(OC(=O)c3ccccc3)c(OC)c2)ccc1O	0%	-9%	-5%	?	nt
CSc1nnc(CCNC(=O)c2ccc(-c3cccc(F)c3)cc2)n1-c1ccc(F)cc1	0%	nt	nt	nt	nt
CCOC(=O)CC1C(=O)NCCN1c1nc2ccc(C)cn2c(=O)c1/C=C1\SC(=S)N(C(C)CC)C1=O (stereo not drawn)	nt	nt	nt	nt	-3%
COc1cc2cc(Oc3ccc4ccc(=O)oc4c3)c(=O)oc2cc1O[C@@H]1O[C@H](CO)[C@@H](O)[C@H](O)[C@H]1O	1%	-6%	18µM*	-5%	nt
Cc1ccc(/C=C2/C(=O)c3ccc(C(=O)O)cc3C2=O)o1	-2%	3%	197%	1%	-3%
c1ccc(C2=NN(c3ccccc3)CC2)cc1	1%	13%	10%	1%	-5%
Cc1ccccc1-c1cn(-c2ccccc2)c(=S)[nH]1	1%	-13%	11µM*	-7%	nt
Cc1cc(C)n(CC(O)COc2cccc(OCC(O)Cn3nc(C)cc3C)c2)n1 (stereo not drawn)	-2%	12%	0%	-3%	0%
COc1ccc(CN2CCc3nnc(CCc4ccccc4)n3CC2)c(OC)c1C	0%	nt	nt	nt	nt
O=C1CCCC2=C1C(c1ccco1)Nc1ccc3ccccc3c12 (stereo not drawn)	8%	?	11µM*	-13%	-2%
O=C(C1CC1)N1CCN(c2ccc(O)cc2)CC1	-1%	1%	10µM*	-1%	nt
CCc1ccc(NCc2cc3cc4c(cc3n(CC(=O)Nc3ccc(Cl)cc3)c2=O)OCO4)cc1	0%	-13%	13µM*	-4%	-8%
O=C(c1ccccc1)c1ccc(O)c(O)c1O	2%	2%	10µM*	2%	nt
N#CC(C#N)=C(N)CSc1cccc[n+]1[O-]	-1%	?	2%	2%	8.9µM*
CCCOc1ccc(C(=O)Nc2cccc(NC(=O)c3ccc(Cl)cc3Cl)c2)cc1	5%	?	-6%	13µM*	?
Cc1ccccc1C([O-])=Nc1ccc[n+](-c2nc3ccccc3nc2NS(=O)(=O)c2ccccc2)c1	2%	13µM*	3%	-7%	-1%
Cc1ccc(NC(=O)C(=O)NCC(c2cccnc2)N2CCN(C)CC2)cc1 (stereo not drawn)	0%	6%	-7%	1%	0%
COc1ccc(-n2ccc(-c3sc(NCc4cc(OC)c5c(c4)OCO5)nc3C)n2)cc1	0%	nt	nt	nt	nt
CSc1nnc(CNC(=O)/C=C/c2ccccc2Cl)n1-c1ccc(F)cc1	0%	nt	nt	nt	nt
C#CC1(OC(C)=O)CCC2C3CCC4=CC(OC(C)=O)CCC4C3CCC21C (stereo not drawn)	nt	nt	-5%	nt	nt
COc1ccc(-c2c(C#Cc3ccc(N(C)C)cc3)c3ccccc3n2C)cc1	18µM*	-4%	8%	-4%	nt
Cc1cnc(C)c(-c2cc(F)cc3c2OC(CNC(=O)CN2CCCC2)C3)n1 (stereo not drawn)	-1%	nt	nt	nt	nt
Cc1ncc2c(c1CNC(=O)c1cncs1)CCN(C(=O)c1ccc(C(F)(F)F)cc1)C2	0%	nt	nt	nt	nt
SMILES	PINK1 modulator	Vif-A3F inh	GLS inhibitor	Vif-APOBEC3G blk	Epigenetic derep
CC(C)N1C(=O)S/C(=C\c2ccc(-c3ccc(Cl)c(C(=O)O)c3)o2)C1=O	1%	1%	?	-1%	nt
COc1ccc2cc(/C=N/NC(=O)c3ccc(CN(c4ccc(C)c(C)c4)S(C)(=O)=O)cc3)c(Cl)nc2c1	5%	9%	2%	-8%	22µM*
COc1ccc(NC(=O)c2cc3c(COC(C)=O)cnc(C)c3oc2=Nc2cccc(C(=O)O)c2)c(OC)c1	-1%	-1%	10µM*	1%	nt
O=C(NC1CCC(n2cc(C(=O)NC3CC3)nn2)CC1)C(=O)c1ccccc1 (stereo not drawn)	0%	nt	nt	nt	nt
CN(C)c1ccc(NC2=C([N+](=O)[O-])CS(=O)(=O)C2)cc1	2%[38.3 µM]	-7%	30%	-3%	16µM*
CCOc1c(Cl)cc(/C=N/NC(N)=S)cc1OC	2%	11µM*	-5%	1%	0%
CC(C)C[C@H](NC(=O)[C@@H]1Cc2c([nH]c3ccccc23)C2c3ccccc3C(=O)N21)C(=O)N1CCC[C@@H]1C(=O)O (stereo partly drawn)	0%	-3%	13µM*	-2%	nt
CCS(=O)(=O)Nc1cc(C(=O)N2CCCN(C=O)CC2)c2c(c1)nc(-c1ccccc1)n2C	0%	nt	nt	nt	nt
COc1ccccc1CNC(=O)c1cccc(Nc2nc3ccccc3n3nnnc23)c1	0%	-6%	-6%	-6%	?
CCCOC(=O)/C(=C\c1ccc([N+](=O)[O-])o1)NC(=O)c1ccccc1	1%	7.1µM*	-3%	?	0%
Cc1cccc2cc3c(N)c(C(=O)N4CCOCC4)sc3nc12	1%	22µM*	-3%	?	1%
CC(=O)Nc1ccc(Nc2c3c4c(cccc4n(C)c2=O)C(=O)c2ccccc2-3)cc1	?	8.9µM*	7%	-12%	3%
Cc1onc(-c2c(F)cccc2Cl)c1C(=O)N[C@@H]1C(=O)N2[C@H]1SC(C)(C)[C@H]2C(=O)O	nt	nt	3.5µM*	nt	nt
O=S(=O)(O)c1cc(O)c2ccc(Nc3ccccc3)cc2c1	-1%	-1%	5µM*	1%	nt
CC(=O)O[C@]1(C(=O)CO)[C@@H](C)C[C@H]2[C@@H]3CCC4=CC(=O)C=C[C@]4(C)[C@@]3(F)[C@@H](O)C[C@]21C	nt	nt	1%	nt	nt
Cc1ccc(O)c(N=Cc2sc3ccccc3c2Cl)c1	?	-14%	11µM*	-9%	1%
CN(C)c1ccc(/C=C/N2C=CCc3c2ccc2ccccc32)cc1	nt	nt	nt	9%	nt
Cc1oc(-c2ccccc2NC(=O)C2CCCO2)nc1CNC(=O)c1cc(F)c(F)cc1F (stereo not drawn)	2%	nt	nt	nt	nt
Cc1c(/C=C2\NC(=O)NC2=O)c2ccccc2n1C	0%	-12%	13µM*	-5%	nt
COc1cc(-c2cc(C)c3c(OC)ccc(OC)c3n2)cc2c1OCCN(C(=O)Cn1nc(C)cc1C)C2	0%	nt	nt	nt	nt
COc1ccc2c(c1)c1nc3ccccc3nc1n2CCn1c(=O)oc2ccccc21	4µM*	?	-2%	0%	0%
